hERG WT inh – inhibitors of human wildtype KCNH2 potassium channel | U2OS, BacMam KCNH2, thallium flux FluxOr; active compounds read low | activity change, % at 1.84 µM | 0.37% of 340,000 active | AID 720551;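 active = maximum activity change below -70%; inconclusive = maximum activity change between -70% and -50%; inactive = maximum activity change above -50%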; note: % is set by controls: 0 for no effect and ±100 for the full control effect
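U2OS cells transduced with wild-type KCNH2 virus are loaded with FluxOr dye for 45 min, and thallium flux is measured in kinetic reads before and after stimulation buffer. Rate constants are normalized to DMSO controls.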
KCNH2 3.1 inh – KCNH2 3.1 (human) potassium channel inhibition; U2OS KCNH2 3.1, thallium flux FluxOr; active compounds read low; activity change, % (tested at about 1.8 µM); 0.95% of 340,000 active; AID 720553;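 active = maximum activity change below -70%; inconclusive = maximum activity change from -70% to -50%; inactive = maximum activity change above -50%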;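 note: thallium influx rate constant from kinetic fluorescence after stimulation buffer; % is set by controls: 0 for no effect and ±100 for the full control effect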
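Channel expression came from 3.1 mutant virus (1.77 x 10^8 /mL) applied to suspended U2OS cells for 4 h. Flux was tracked with FluxOr dye plus Red40 quencher, and kinetic rate constants normalized to controls.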
TRPV1 potentiator – human TRPV1 potentiation | potentiation, % at 8.33 µM | TRPV1-expressing cells, Fluo-8 calcium influx, capsaicin EC20 potentiation | Q8NER1 | 0.02% of 320,000 active; in the data active = potentiation above about 80%; inconclusive = between about 30% and that limit; note: 0% is about no effect
Target sequence (Q8NER1 whole entry, looked up): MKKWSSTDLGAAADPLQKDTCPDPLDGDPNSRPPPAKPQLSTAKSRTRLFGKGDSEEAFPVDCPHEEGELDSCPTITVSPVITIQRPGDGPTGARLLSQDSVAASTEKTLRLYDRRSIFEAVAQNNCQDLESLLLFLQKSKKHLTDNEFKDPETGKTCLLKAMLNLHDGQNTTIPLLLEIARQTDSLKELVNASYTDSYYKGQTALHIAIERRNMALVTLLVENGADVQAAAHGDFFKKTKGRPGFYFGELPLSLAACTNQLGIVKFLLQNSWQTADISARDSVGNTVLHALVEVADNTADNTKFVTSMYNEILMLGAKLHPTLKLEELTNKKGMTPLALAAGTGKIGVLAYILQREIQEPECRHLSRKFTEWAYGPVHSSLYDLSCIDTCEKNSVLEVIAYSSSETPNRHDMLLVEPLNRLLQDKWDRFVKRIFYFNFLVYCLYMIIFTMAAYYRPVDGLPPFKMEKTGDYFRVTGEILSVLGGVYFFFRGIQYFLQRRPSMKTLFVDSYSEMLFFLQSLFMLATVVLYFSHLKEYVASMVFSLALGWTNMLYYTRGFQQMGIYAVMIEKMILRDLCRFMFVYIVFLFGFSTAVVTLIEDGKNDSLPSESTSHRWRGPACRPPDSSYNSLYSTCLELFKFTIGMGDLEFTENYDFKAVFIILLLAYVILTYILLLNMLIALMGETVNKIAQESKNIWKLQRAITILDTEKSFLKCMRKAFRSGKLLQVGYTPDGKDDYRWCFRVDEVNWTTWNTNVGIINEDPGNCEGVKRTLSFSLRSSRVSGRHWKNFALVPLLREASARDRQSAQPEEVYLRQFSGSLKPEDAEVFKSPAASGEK
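Cells expressing TRPV1 were dye-loaded with Fluo-8 and read kinetically: 10 s baseline, 3 min after compound (agonist portion), then 2 min after EC20 capsaicin (allosteric enhancer portion). Calcium-bound dye fluorescence at 480/520 nm.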
TRPV1 ag – human TRPV1 agonism; Q8NER1; TRPV1-expressing cells, Fluo-8 calcium influx, agonist mode; activation, % at 8.33 µM; 0.19% of 320,000 active; AID 540275; in the data active = activation above about 80%; inconclusive = between about 30% and that limit; note: 0% is about no effect
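TRPV1-expressing cells were cultured overnight at 35.5C and loaded with Fluo-8 calcium dye for 40 to 90 min at room temperature. After a 10 s baseline, compound was added and calcium influx was read kinetically for 3 min (ex 480/em 520 nm).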
The depositor's hits bear a star. A selection: hits, their analogues and other compounds. The true share with any hit is near 1.2%.

How did CC1CCCCN1C(=O)c1ccc(C(=O)Nc2ccc(F)cc2)cc1 (stereo not drawn) do in these assays?
hERG WT inh: 5; KCNH2 3.1 inh: -7; TRPV1 potentiator: -9; TRPV1 ag: 3

Results for O=C(NNc1ccccc1)c1ccc(Cl)c(Cl)c1 ?
hERG WT inh: 22; KCNH2 3.1 inh: 9

Results for COc1cccc(NS(=O)(=O)c2ccc3[nH]cc(C(=O)NC(C)c4ccccc4)c(=O)c3c2)c1 (stereo not drawn) ?
TRPV1 potentiator: -8; TRPV1 ag: 27

How did CCOc1ccc(Br)cc1S(=O)(=O)Nc1ccc(C(=O)OCC(=O)Nc2ccc(C#N)cc2)cc1 do in these assays?
hERG WT inh: -41; KCNH2 3.1 inh: -93*; TRPV1 potentiator: 0; TRPV1 ag: -1

How did COc1cc([C@H]2c3c(cc(OC)c(O)c3OC)C[C@@H](CO)[C@@H]2CO[C@@H]2O[C@H](CO)[C@@H](O)[C@H](O)[C@H]2O)cc(OC)c1O do in these assays?
hERG WT inh: 4; KCNH2 3.1 inh: 4; TRPV1 potentiator: 2; TRPV1 ag: -3

What do the screens show for `O=C(O)CC1S/C(=N\N=C2CCCCCC2)N(c2ccccc2)C1=O` (stereo not drawn)?
hERG WT inh: -104*; KCNH2 3.1 inh: 15; TRPV1 potentiator: -6; TRPV1 ag: 0

Results for COc1ccc(C2/C(=C(/O)c3ccc4c(c3)CC(C)O4)C(=O)C(=O)N2CCCn2ccnc2)cc1OC (stereo not drawn) ?
hERG WT inh: -15; KCNH2 3.1 inh: 7

What do the screens show for `NC(=O)C1(Nc2ccc(Cl)cc2)CCCC1`?
hERG WT inh: -3; KCNH2 3.1 inh: 11

Results for COc1ccc(C(=O)NC2CC2)cc1OC1CCN(Cc2cnn(C)c2C)CC1 ?
hERG WT inh: 5; KCNH2 3.1 inh: -3; TRPV1 potentiator: -1; TRPV1 ag: -1

What do the screens show for `Cc1ccc(C)c(NC(=O)C2CCCN2/C=C/C(=O)C(F)(F)F)c1` (stereo not drawn)?
hERG WT inh: -1; KCNH2 3.1 inh: -119*; TRPV1 potentiator: -12; TRPV1 ag: 3

Results for O=C(COC(=O)c1ccc(F)c([N+](=O)[O-])c1)NC(=O)NCc1ccccc1 ?
hERG WT inh: 21; KCNH2 3.1 inh: -14

How did CCOC(=O)C(Cc1ccccc1)C(=O)Nc1cccc(C)c1 (stereo not drawn) do in these assays?
hERG WT inh: -26; KCNH2 3.1 inh: 6; TRPV1 potentiator: -15; TRPV1 ag: 85*

How did CC(=O)NS(=O)(=O)c1ccc(NC(=O)c2ccc(S(=O)(=O)N3CCCC3)cc2)cc1 do in these assays?
hERG WT inh: -2; KCNH2 3.1 inh: 7; TRPV1 potentiator: 4; TRPV1 ag: -2

Results for CCc1ccc(CN2CCC(n3nccc3NC(=O)c3ccc4c(c3)OCO4)CC2)cc1 ?
hERG WT inh: inconclusive; KCNH2 3.1 inh: -106*; TRPV1 potentiator: 12; TRPV1 ag: 0

How did COc1ccc(/C=C/C(=O)Nc2ccc(OC)cc2[N+](=O)[O-])cc1 do in these assays?
hERG WT inh: -5; KCNH2 3.1 inh: -85*; TRPV1 potentiator: -6; TRPV1 ag: 12

What do the screens show for `Cc1ccc(S(=O)(=O)NCc2ccc(C(=O)N3CCN(c4ccc([N+](=O)[O-])cc4)CC3)cc2)cc1`?
hERG WT inh: -29; KCNH2 3.1 inh: -96*; TRPV1 potentiator: -7; TRPV1 ag: 1

What do the screens show for `COc1ccc(NC(=O)CCN2CCN(C/C=C/c3ccccc3)CC2)cc1`?
hERG WT inh: 24; KCNH2 3.1 inh: -105*; TRPV1 potentiator: 11; TRPV1 ag: 1

What do the screens show for `COc1ccc(CCNC(=O)C2CC(=O)N(C3CCCCCCC3)C2)cc1OC` (stereo not drawn)?
hERG WT inh: -20; KCNH2 3.1 inh: -201*; TRPV1 potentiator: 1; TRPV1 ag: 1

Results for Cc1ccc(CN(CC(O)COc2cccc3[nH]cc(C)c23)C(C)(C)C)cc1 (stereo not drawn) ?
hERG WT inh: -7; KCNH2 3.1 inh: -74*; TRPV1 potentiator: 24; TRPV1 ag: -3

What do the screens show for `COc1ccc(N2CCN(CCNC(=O)Nc3ccc(Cl)cc3)CC2)cc1`?
hERG WT inh: 12; KCNH2 3.1 inh: -70*; TRPV1 potentiator: 9; TRPV1 ag: -6

What do the screens show for `O=C(CN1CCC(Cc2ccccc2)CC1)N1CCc2ccccc2C1`?
hERG WT inh: -35; KCNH2 3.1 inh: -90*; TRPV1 potentiator: 4; TRPV1 ag: -4

How did Cc1ccc(S(=O)(=O)N2CCN(c3ccnc4cc(Cl)ccc34)CC2)cc1C do in these assays?
hERG WT inh: 1; KCNH2 3.1 inh: 18; TRPV1 potentiator: -4; TRPV1 ag: 10

How did S=c1nc(-c2ccccc2)[nH]c2ccc(Br)cc12 do in these assays?
hERG WT inh: -73*; KCNH2 3.1 inh: 0; TRPV1 potentiator: 2; TRPV1 ag: 1

Results for CC(C(=O)N(C)Cc1ccccc1)N1CCN(C/C=C/c2ccccc2)CC1 (stereo not drawn) ?
hERG WT inh: 15; KCNH2 3.1 inh: -96*; TRPV1 potentiator: -5; TRPV1 ag: 3

Results for CNC(=O)CSc1nnc(-c2ccco2)n1-c1cc(C)ccc1C ?
hERG WT inh: -140*; KCNH2 3.1 inh: 0; TRPV1 potentiator: 0; TRPV1 ag: 1

Results for Cc1ccc(-c2c(C(=O)NCCc3ccccc3)oc(=O)c3ccccc23)cc1 ?
TRPV1 potentiator: -9; TRPV1 ag: 13

Results for CC(C)C[C@@H](CN1CCCC1CN1C(=S)NC[C@@H]1Cc1ccc(O)cc1)N1C[C@H](Cc2ccc(O)cc2)N(CCc2ccccc2)C1=S (stereo partly drawn) ?
hERG WT inh: -121*; KCNH2 3.1 inh: -79*

What do the screens show for `c1ccc(C(=C2CCCO2)c2ccccc2)cc1`?
hERG WT inh: 1; KCNH2 3.1 inh: 3

What do the screens show for `O=C(COc1ccc(-c2ccccc2)cc1)N1CCN(S(=O)(=O)Cc2ccccc2)CC1`?
hERG WT inh: -3; KCNH2 3.1 inh: -75*; TRPV1 potentiator: -11; TRPV1 ag: -2

How did CN(CC(=O)Nc1ccc(S(N)(=O)=O)cc1)C1CCCCC1 do in these assays?
hERG WT inh: 8; KCNH2 3.1 inh: -4; TRPV1 potentiator: 5; TRPV1 ag: 1

How did CC(C)(C)c1ccc(C(=O)NNc2cc(N3CCCCC3)nc(N3CCCCC3)n2)cc1 do in these assays?
hERG WT inh: 6; KCNH2 3.1 inh: -13; TRPV1 potentiator: 19; TRPV1 ag: -3

How did CCCN(CC(=O)NC(=O)NCc1ccccc1)CC(=O)Nc1ccc(F)c(F)c1F do in these assays?
hERG WT inh: 11; KCNH2 3.1 inh: -9

How did O=c1c2cc(NC(=S)NCCCN3CCC(Cc4ccccc4)CC3)ccc2nc2n1CCCCC2 do in these assays?
hERG WT inh: -29; KCNH2 3.1 inh: -72*; TRPV1 potentiator: -3; TRPV1 ag: 1

What do the screens show for `O=C(/C=C/c1ccc(S(=O)(=O)N2CCOCC2)cc1)NCc1ccccc1F`?
hERG WT inh: -5; KCNH2 3.1 inh: 6; TRPV1 potentiator: -14; TRPV1 ag: 3

Results for O=C(CN1CCN(CC(=O)Nc2ccccc2Cl)CC1)Nc1ccc(F)c(F)c1 ?
hERG WT inh: inconclusive; KCNH2 3.1 inh: -111*; TRPV1 potentiator: -6; TRPV1 ag: 15

What do the screens show for `N#Cc1ccc(NN=Nc2ccccc2C#N)cc1`?
hERG WT inh: -1; KCNH2 3.1 inh: 7

Results for CN(CC(=O)NC(c1ccccc1)c1ccccc1)Cc1nc2ccccc2c(=O)[nH]1 ?
hERG WT inh: -81*; KCNH2 3.1 inh: inconclusive; TRPV1 potentiator: -7; TRPV1 ag: 14

Source: PubChem BioAssay
